Data published in PubChem BioAssay (NCI).
The panel holds about 83,000 compounds, 20% with a hit somewhere; the sample as a whole holds those more often.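 Each cell line was grown in a 96-well plate and treated with one concentration of compound for 48 hours. Values below 10 were considered active.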 Active and inactive are the calls of the source.

What was measured:
Test in all cases: NCI-60 one-dose screen, 48 h (100 = growth as untreated, 0 = no growth, -100 = all killed)
Details in all cases: 10 µM unless noted
[1] = test system: HCT-15 colon
[2] = test system: HT29 colon
[3] = test system: SNB-75 CNS
[4] = test system: SNB-19 CNS
[5] = test system: U251 CNS
[6] = test system: PC-3 prostate
[7] = test system: SK-MEL-5 melanoma
[8] = test system: UACC-62 melanoma
[9] = test system: LOX IMVI melanoma
[10] = test system: SK-MEL-28 melanoma

Measured: growth

COc1ccc(OC)c(/C=C2\Oc3cc(OCCN4CCC(Cc5ccccc5)CC4)ccc3C2=O)c1
inactive: [1] 24.3% | [2] 21.4% | [3] 72.6% | [4] 98.8% | [5] 81.2% | [6] 78% | [7] 75.2% | [8] 92.8% | [9] 56.1% | [10] 89.5%

CC[C@H](C)C(=O)O[C@H]1CCC=C2C=C[C@H](C)[C@H](CC[C@@H]3CC=CC(=O)O3)[C@H]21
inactive: [1] 85.7% | [2] 67.7% | [3] 68.9% | [4] 83.5% | [5] 88.1% | [6] 61.6% | [7] 77% | [8] 82.3% | [9] 53.3% | [10] 94.8%

COc1ccc2[nH]c(-c3ccccc3)c(/C=C(\C#N)S(=O)(=O)c3ccccc3)c2c1
inactive: [1] 39.3% | [2] 21% | [3] 48.1% | [4] 63.2% | [5] 39% | [6] 49.6% | [7] 14.9% | [8] 42.1% | [9] 61.2% | [10] 53.4%

N#CC1=C(N)Oc2c(sc3c(Br)cccc23)C1c1ccc(Br)cc1 (stereo not given)
inactive: [1] 22.4% | [3] 15% | [4] 52.6% | [5] 14% | [6] 15.3% | [7] 15.6% | [8] 21.2% | [9] 21.6% | [10] 50.6%
active: [2] 1.76%

C[N+]1=C(/C=C/c2ccc(O)c3ncccc23)C(C)(C)c2ccccc21
inactive: [1] 25% | [2] 96.9% | [3] 30.8% | [4] 27.9% | [5] 17.1% | [6] 71.2% | [8] 39.2% | [9] 40.4% | [10] 51.5%
active: [7] 1.13%

C=C1C(=O)O[C@H]2[C@H]1CC/C(COC(=O)CSCC(=O)OC/C1=C/CC[C@@]3(C)O[C@H]3[C@H]3OC(=O)C(=C)[C@@H]3CC1)=C\CC[C@@]1(C)O[C@@H]21
active: [1] 5.12% | [2] -26% | [9] -25.2% | [10] -3.76%
inactive: [3] 81.8% | [4] 69.1% | [5] 34.3% | [6] 46.9% | [7] 63.2% | [8] 42.4%

CCc1cccc2c3c(sc12)C(c1ccc(F)cc1)C(C#N)=C(N)O3 (stereo not given)
inactive: [1] 14.5% | [2] 12.7% | [3] 24.1% | [4] 39.8% | [5] 29.2% | [6] 20.4% | [7] 27.4% | [8] 39% | [9] 14.6% | [10] 60.5%

CN(C)CCNc1nc2ccccc2c2c(=O)c3cc(F)ccc3sc12
active: [2] -3.23% | [9] -64.3%
inactive: [1] 22.7% | [3] 54.9% | [4] 55.4% | [5] 41.4% | [6] 40.4% | [7] 83.5% | [8] 53.4% | [10] 55.6%

COc1ccc(OC)c(/C=C/c2nnc(Nc3ccccc3)o2)c1
inactive: [1] 90.5% | [2] 93.6% | [3] 82.1% | [4] 96.9% | [5] 98% | [6] 93.8% | [7] 90% | [8] 92.1% | [9] 99.5% | [10] 108%

CCCCCCn1c(-c2ccc(C(=O)O/N=C(\N)c3ccc4ccccc4c3)cc2)nc(-c2ccccc2)c1-c1ccccc1
inactive: [1] 49.3% | [2] 74.5% | [3] 16% | [4] 68.9% | [5] 50.2% | [6] 51.3% | [7] 68.2% | [8] 61.1% | [10] 72.9%
active: [9] -88.6%

CCc1cccc2c1S/C(=C/c1ccc(Cl)cc1)C2=O
inactive: [1] 92.5% | [2] 105% | [3] 73.3% | [4] 95.1% | [5] 99.2% | [6] 88.6% | [7] 99.4% | [8] 88.6% | [9] 93.8% | [10] 110%
